Screen size: about 310,000 compounds; about 3,900 (1.3%) were called active.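 How the source made its calls: active means compounds whose thallium flux B-score, printed positive for inhibition, exceeds three library SD while starting fluorescence stays within three; inactive means the rest.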 Shown is part of a subset that was picked to be rich in actives.
What follows are compounds tested against Potassium voltage-gated channel subfamily KQT member 1 (Homo sapiens) (UniProt P51787) (assay: KCNQ1 potassium current blockers – cell-based, thallium flux, high-throughput, primary screen (AID 2642;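 further: channel opened by potassium depolarization with thallium stimulus after 20 min compound exposure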)). Details: CHO-K1 KCNQ1, FluxOR thallium flux fluorescence, at 10 µM; stronger effect = higher value.
Chain of Potassium voltage-gated channel subfamily KQT member 1 (Homo sapiens) (P51787 whole entry, looked up): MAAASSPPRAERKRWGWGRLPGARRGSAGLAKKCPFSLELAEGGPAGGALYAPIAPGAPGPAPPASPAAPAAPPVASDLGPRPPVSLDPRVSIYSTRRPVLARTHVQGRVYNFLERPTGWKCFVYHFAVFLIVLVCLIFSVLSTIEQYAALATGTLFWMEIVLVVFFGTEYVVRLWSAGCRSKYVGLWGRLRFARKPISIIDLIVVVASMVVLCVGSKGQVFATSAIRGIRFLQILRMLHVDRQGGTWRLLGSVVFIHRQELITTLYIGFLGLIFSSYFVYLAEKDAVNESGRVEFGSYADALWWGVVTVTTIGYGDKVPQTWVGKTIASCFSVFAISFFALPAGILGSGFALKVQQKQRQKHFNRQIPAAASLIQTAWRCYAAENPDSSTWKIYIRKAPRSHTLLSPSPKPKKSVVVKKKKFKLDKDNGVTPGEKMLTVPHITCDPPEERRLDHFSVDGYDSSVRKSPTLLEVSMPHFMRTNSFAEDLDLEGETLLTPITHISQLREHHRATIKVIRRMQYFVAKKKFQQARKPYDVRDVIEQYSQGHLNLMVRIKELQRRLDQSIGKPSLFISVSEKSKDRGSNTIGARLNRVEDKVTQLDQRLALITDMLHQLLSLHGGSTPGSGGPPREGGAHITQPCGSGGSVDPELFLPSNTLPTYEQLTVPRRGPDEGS
`Cc1ccccc1OCC(=O)Nc1ccc(S(=O)(=O)N2CCOCC2)cc1` was tested, and the B-score was “inactive”.
In the case of `OCCC1CN(Cc2cccc(O)c2)CCN1CCc1ccccc1` (stereo unspecified), the B-score is reported as “inactive”.
For `CCOC(=O)C1CCN(c2ncnc3c2c(-c2ccccc2)cn3-c2ccc(C)cc2)CC1`, the B-score was “inactive”.
For `CCNC(=O)c1ccc(OCC(=O)Nc2ccc(F)cc2)c(OC)c1`, the B-score was 6 (active).
In the case of `CC[n+]1cc(C)ccc1/C=C/c1ccc(N(C)C)cc1`, the B-score is reported as 14 (active).
With `COc1ccc(C(=O)NC2CCCc3c2cnn3-c2cccc(C)c2C)c(OC)n1` (stereo unspecified) the B-score was 11 (active).
For `O=C(Nc1nnc(-c2ccccc2)o1)c1cc(-c2cccs2)nc2ccccc12`, the B-score was “inactive”.
With `CN(C)NC(=O)c1csnc1-c1c(Cl)cccc1Cl` the B-score was “inactive”.
In the case of `Cc1c(OC(C)C(=O)NCC2CCC(C(=O)O)CC2)ccc2c1oc(=O)c1ccccc12` (stereo unspecified), the B-score is reported as “inactive”.
For `O=C(Cn1nnc2ccccc2c1=O)Nc1cc(C(F)(F)F)ccc1N1CCOCC1`, the B-score was “inactive”.
For `CCOC(=O)COn1c(=O)c(-c2ccc(OCC)cc2)[n+]([O-])c2ccccc21`, the B-score was “inactive”.
In the case of `Cc1ccc(CNC(=O)CSc2nnc3c(n2)[nH]c2ccc(F)cc23)cc1`, the B-score is reported as “inactive”.
With `O=c1ccc2cc(S(=O)(=O)Nc3ccccc3F)ccc2o1` the B-score was “inactive”.
In the case of `COc1ccccc1N(C)S(=O)(=O)c1ccc(Cl)c(C(=O)Nc2ccncc2)c1`, the B-score is reported as “inactive”.
For `Cc1nn(CC(=O)NCC2CCCO2)c(=O)c2cc3ccccc3n12` (stereo unspecified), the B-score was “inactive”.
In the case of `COc1ccc(CCNc2cc(N3CCN(C(=O)c4ccccc4OC)CC3)ccc2[N+](=O)[O-])cc1OC`, the B-score is reported as “inactive”.
`c1ccc(-c2nnc(N3CCOCC3)c3ccccc23)cc1` was tested, and the B-score was “inactive”.
With `Cc1ccc(OCCCCc2c(C)n[nH]c2C)cc1` the B-score was “inactive”.
For `COc1cccc(C(=O)Nc2nnc(S(=O)(=O)N(C)c3ccccc3)s2)c1`, the B-score was “inactive”.
In the case of `O=C(O)c1ccc(N/N=C/c2cn(-c3ccccc3)nc2-c2cccs2)cc1`, the B-score is reported as “inactive”.
For `COc1ccc(-c2c(C#Cc3ccccc3)c3ccccc3n2C)cc1`, the B-score was “inactive”.
In the case of `CC(C(=O)NCC1CCCCC1)N(C)Cc1cccc(Cl)c1` (stereo unspecified), the B-score is reported as 8 (active).
In the case of `CCCOc1ccc2c3c(c(=O)oc2c1OCCC)CCC3`, the B-score is reported as 8 (active).
With `COc1ccc(S(=O)(=O)NCCCc2ccccc2)cc1` the B-score was “inactive”.
For `S=C(NCc1ccc(Cl)cc1)NC1CCCCC1`, the B-score was “inactive”.
In the case of `CCOC(=O)C1CCN(C(=O)C2(NC(=O)Nc3cccc(F)c3)CCCCC2)CC1`, the B-score is reported as “inactive”.
For `CC(=O)Oc1ccccc1C(=O)Nc1ncc([N+](=O)[O-])s1`, the B-score was 7 (active).
For `CCC(=O)OCc1c(C(F)(F)F)nn(C)c1Oc1cccc(C(F)(F)F)c1`, the B-score was “inactive”.
`Cc1cc(/C=C2/SC(=O)N(CC(=O)N3CCCC3)C2=O)ccc1N1CCOCC1` was tested, and the B-score was “inactive”.
With `O=C(Nc1nnc(COc2ccccc2)s1)Nc1ccccc1F` the B-score was “inactive”.
In the case of `Cc1c(NS(=O)(=O)c2ccc(NC3CCCC3)c([N+](=O)[O-])c2)c(=O)n(-c2ccccc2)n1C`, the B-score is reported as “inactive”.
